Most compounds without a hit are left out; they make up all but 12% or so of the library.
Lmaj promast: Leishmania major promastigote growth inhibition, primary screen; AID 1063, 2008; 9% of 200,000 active; inhibition, % at 10 µM; Leishmania major promastigotes, resazurin fluorescence viability; in the data active = inhibition above about 50%;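 also: promastigotes grown with compound for 44 hours at 28 °C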
Calpain2 inh: inhibitors of pig calpain II, primary screen, biochemical, fluorogenic peptide substrate, 1536-well; purified calpain II, 30 min; inhibition, % at 16 µM; 0.37% of 220,000 active;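 active = inhibition above about 50%, limit read from the data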
WT yeast gro inh: growth inhibition of WT strain, primary screen, mitochondrial fusion inhibitor project, WT and mutant strains, chemical genetic | mitochondrial fusion phenotypic screen | inhibition, % at 10 µM | 2.1% of 190,000 active; in the data active = inhibition above about 58%; tested in S. cerevisiae
Cl transport mod: KCC2 cotransporter modulators, thallium flux, primary screen, cell-based, HEK293 KCC2, FluoZin-2 fluorescence, MLSMR. Solute carrier family 12 member 5 (Homo sapiens), Q9H2X9. KCC2 cells, thallium flux FluoZin-2 fluorescence. B-score of Tl+ flux slope (higher = more flux/activation; lower = inhibition) at 10 µM. 2.2% of 190,000 active;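 active = thallium flux slope and its plate-corrected score both differing from the plate sample mean at a set confidence after two filtering rounds, in either direction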;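 also: slope of fluorescence scaled to starting intensity during 10 to 20 s after thallium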
ROMK primary: ROMK potassium channel modulators, primary screen, cell-based, thallium flux, MLSMR library | ATP-sensitive inward rectifier potassium channel 1 (Homo sapiens), P48048 | Tet-inducible ROMK, thallium flux fluorescence; actives lie on both sides | B-score at 10 µM | 2% of 130,000 active | AID 1918, 2009;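 active = signal ratio slope over the read window, or its plate-corrected B-score, at least 3 SD from the plate mean, either direction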;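 also: B-score of the F/F0 ratio slope over 7 to 12 s after thallium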
Target sequence (P48048 whole entry, looked up): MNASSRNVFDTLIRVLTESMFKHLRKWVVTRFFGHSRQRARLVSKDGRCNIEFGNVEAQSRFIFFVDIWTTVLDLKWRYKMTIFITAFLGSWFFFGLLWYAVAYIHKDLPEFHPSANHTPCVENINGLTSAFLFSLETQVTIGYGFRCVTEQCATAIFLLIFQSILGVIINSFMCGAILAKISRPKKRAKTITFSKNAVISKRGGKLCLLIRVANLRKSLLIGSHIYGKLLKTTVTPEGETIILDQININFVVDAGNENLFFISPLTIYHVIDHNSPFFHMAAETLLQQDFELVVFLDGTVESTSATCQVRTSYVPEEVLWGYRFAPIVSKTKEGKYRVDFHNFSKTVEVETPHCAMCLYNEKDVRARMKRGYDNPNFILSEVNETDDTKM
A number is an active result; - = inactive; . = no result given.

SMILES	Lmaj promast	Calpain2 inh	WT yeast gro inh	Cl transport mod	ROMK primary
COc1ccc2nc(N/C(N)=N/C(=S)Nc3ccccc3)nc(C)c2c1	-	-	-	-	-
CCOC(=O)C(=O)N1CCN(CC)CC1	-	-	-	-	-
CN1CCc2nc3sc(C(=O)C45CC6CC(CC(C6)C4)C5)c(N)c3cc2C1	96	-	-	.	-
CCN1CCN(CCCN(Cc2ccco2)C(=S)Nc2ccc(C)c(Cl)c2)CC1	-	-	-	-	-
Cn1cc(CN2CCCC(C(=O)c3ccc(-c4ccccc4)c(F)c3)C2)cn1 (stereo not given)	86.8	-	-	.	-
COc1ccc(Nc2nc(C(=O)N(CCO)Cc3ccccc3)cs2)cc1	-	-	-	-	-
Clc1ccc(OCCN2CCCCC2)cc1Cl	79	-	-	-	-
COCCNC(=O)CN1C(=O)NC2(CCCCCC2)C1=O	-	-	-	-	-
O=C(NCC(c1cccnc1)N1CCOCC1)c1ccc2c(c1)OCO2 (stereo not given)	-	-	-	-	.
Cc1cc(C(=O)NC(Cc2ccccc2)C(=O)O)c(C)o1 (stereo not given)	.	-	.	-	-
CCN(CC)CCC#CC(O)(c1ccccc1)c1ccccc1	-	-	-	-	-
CCN(c1ccccc1)S(=O)(=O)c1ccc(OC)c(NC(=O)Cn2cnc3c2c(=O)n(C)c(=O)n3C)c1	61.5	-	-	-	-
CCOCCCn1c(SCC(=O)Nc2cc(C(C)(C)C)nn2-c2ccccc2)nc2ccccc2c1=O	72	-	-	-	-
CC(NCC(O)COCCC12CC3CC(CC(C3)C1)C2)c1ccccc1 (stereo not given)	100	-	76	-	-
CCC(=O)Nc1cccc(C(=O)/C=C/c2ccc(F)cc2)c1	100	-	-	-	-
O=C(Nc1ccccc1N1CCN(c2ccccc2)CC1)c1ccccc1	-	-	-	-	-
CCOC(=O)C1=NN(c2ccc(OC)cc2)C(c2ccccc2)CC1=O (stereo not given)	60.6	-	-	-	.
O=[N+]([O-])c1cccnc1N1CCC(c2cc(-c3cccc(C(F)(F)F)c3)n[nH]2)CC1	-	-	77.7	-	.
CCN(c1ccccc1)S(=O)(=O)c1ccc(NC(=S)NC(=O)c2cccs2)cc1	85	-	-	16	.
CCn1c(SCC(=O)Nc2ccc3c(c2)c2ccccc2n3CC)nnc1-c1cnccn1	98.7	-	-	-	.
O=C(/C=C/c1ccccc1Cl)Nn1cnc2ccccc2c1=O	79	-	-	-	-
S=C(NNc1ccc2ccccc2c1)NC1CCCCC1	-	-	78	-	.
CCCNC(=O)OCc1cccnc1Sc1ccc(C)cc1	-	-	-	-	-
Cc1cccc(C)c1NC(=O)C1CCCN(CCCc2ccccc2)C1 (stereo not given)	-	-	-	-	.
COc1ccc(-c2csc3nc(-c4cccnc4)nc(Cl)c23)cc1OC	54	-	63	-	.
SMILES	Lmaj promast	Calpain2 inh	WT yeast gro inh	Cl transport mod	ROMK primary
Cc1ccc(C(=O)Nc2ccc3c(c2)CCC3)cc1	-	-	-	-	-
Clc1ccc(-n2cccc2CN2CCc3c([nH]c4ccccc34)C2c2ccccn2)nc1 (stereo not given)	96	-	-	.	-
O=Nc1c(-c2cccc([N+](=O)[O-])c2)nc2ncccn12	.	-	.	-	.
Cc1ccc(C(=O)Nc2ccc3c4c(cccc24)CC3)cc1[N+](=O)[O-]	60.4	-	-	-	.
Cc1cc(C)c(S(=O)(=O)c2ccccc2C)c(Cl)n1	101	-	-	-	.
CC(Nc1c([N+](=O)[O-])c(=O)oc2ccccc12)c1ccccc1 (stereo not given)	.	-	.	-	.
CCCOc1ccc(C(=O)NC(=S)Nc2nc(C)c(C(=O)N(C)C)s2)cc1	-	-	-	-	-
CCC/C(=N/NC(=O)c1csc(C)c1C)c1ccc(Cl)s1	-	-	-	3.7	-
S=c1nc(-c2ccccc2Cl)[nH][nH]1	-	-	-	.	.
COc1ccc2nc(NC3=NC(c4ccccc4)CC(=O)N3)nc(C)c2c1 (stereo not given)	94.4	-	-	-	-
COc1ccc(CN2CCN(CC=C(C)C)C(CCO)C2)cc1Cn1cncn1 (stereo not given)	-	-	-	-	-
Cc1ccc(NC(=O)c2cccs2)cc1S(=O)(=O)Nc1cccc(Cl)c1	51	-	70	-	.
CC(=O)Nc1nc(NC(=O)/C=C/c2ccccc2)n(-c2ccccc2)n1	95	-	-	-	-
O=c1c(F)cn(C2CCCO2)c(=O)n1Cc1ccc(Cl)cc1 (stereo not given)	-	-	-	-	-
O=c1[nH]c(-c2ccccc2)cs1	-	-	-	-	-
COc1ccc(CNC(=O)C(c2ccc(C)cc2)N(Cc2cccs2)C(=O)c2ccc3c(c2)OCCO3)cc1 (stereo not given)	99	-	-	-	-
Cc1cc2c(C)nc(-c3ccccc3)nc2o1	-	-	-	-	-
CCOC(=O)CN(C)C(=O)CCc1nnc(-c2ccsc2)o1	-	-	59	-	-
CCn1c2ccccc2c2cc(/C=N/n3cn[nH]c3=S)ccc21	-	-	-	23	.
O=[N+]([O-])c1ccc(/C=N/N2CCN(c3ccncc3S(=O)(=O)N3CCCCC3)CC2)cc1	99	-	-	-	-
CCc1ccc(NC(=S)Nc2cccc(OC)c2)cc1	-	-	-	-	-
CNC(=S)N1N=C(c2ccc(Br)cc2)CC1c1ccc(Br)cc1 (stereo not given)	100.2	-	-	-	-
Cc1[nH]c2ccccc2c1C(=O)NS(=O)(=O)Nc1ccccc1	-	-	-	-	-
O=C(CC(=O)c1ccccc1O)c1ccc(F)cc1	97.4	-	-	24.4	-
CCOC(=O)CSc1nnnn1-c1cc(OC)ccc1OC	-	-	-	-	-
SMILES	Lmaj promast	Calpain2 inh	WT yeast gro inh	Cl transport mod	ROMK primary
N#CC1=C2SCN(Cc3ccco3)CN2C(=O)CC1c1c(F)cccc1Cl (stereo not given)	75	-	-	.	.
COc1ccc(C2/C=C\CN(C(=O)NC(C)C)CC(=O)N2Cc2ccc(F)cc2)cc1 (stereo not given)	.	-	.	-	.
c1csc(C(c2nnnn2C2CCCCC2)N2CCN(c3nc4ccccc4s3)CC2)c1 (stereo not given)	93	-	-	-	-
CC(C(=O)Nc1cccc(Br)c1)c1ccc([N+](=O)[O-])cc1 (stereo not given)	51	-	-	-	.
CC(=O)N1CCN(C(=S)Nc2ccc(Oc3ccccc3)cc2)CC1	-	-	-	-	-
CCOc1ccc(S(=O)(=O)Nc2ccc3c(c2)c2c(n3S(=O)(=O)c3ccc(OCC)cc3)CCCC2=O)cc1	-	-	-	-	-
Fc1cnc(Cl)nc1N1CCN(c2ccccc2)CC1	.	-	.	-	.
O=C(Nc1nnc(CCN2CCCCC2)s1)c1ccc(Cl)cc1Cl	.	-	.	-	.
S=C(Nc1ccc(Oc2ccccc2)cc1)NC1CCCCC1	-	-	61	-	.

Source: PubChem BioAssay
